Source: PubChem BioAssay AID485353 (National Center for Advancing Translational Sciences (NCATS), 2010)
The campaign covered roughly 330,000 compounds. About 610 (0.18%) were called active. A call without a number means that no potency is given here. Not shown: some 2% with an inconclusive outcome. The call rests on the fitted dose curve. The full list was thinned out, with actives kept by preference.
Potency means the concentration at half of the fitted maximal effect.

Assay: qHTS of Yeast-based Assay for SARS-CoV PLP; further: nearly all actives have a fitted effect of over 55% in size
Details: S. cerevisiae expressing SARS-CoV PLpro; Potency: growth rescue; series mostly up to 32.9 µM
In the case of `COc1cc(C(=O)N/C(=C\c2cn(C)c3ccccc23)C(=O)N2CCOCC2)cc(OC)c1OC`, the Potency is reported as “inactive”. With `COc1cccc(NC(=O)CN(C)C(C)C(=O)Nc2ccc(C#N)cc2)c1` (stereo not drawn) the Potency was “inactive”. For `Cn1c(=O)n(C)c2cc(CNc3ccc(N4CCOCC4)c(C(=O)O)c3)ccc21`, the Potency was “inactive”. In the case of `COC(=O)CCC(=O)N1CCCC(CO)(Cc2ccccc2)C1` (stereo not drawn), the Potency is reported as “inactive”. In the case of `COc1ccc(NC(=O)C(NC(C)=O)C(=O)NCc2ccccc2Cl)cc1` (stereo not drawn), the Potency is reported as “inactive”. With `COC(=O)C[n+]1cccc2ccccc21` the Potency was “inactive”. For `COc1cccc(/C=N/NC(=O)c2[nH]nc3c2CCc2ccccc2-3)c1O`, the Potency was 6.31 µM (active). In the case of `COc1cccc(NC(=O)c2ccccc2N(Cc2ccccc2)S(C)(=O)=O)c1`, the Potency is reported as “inactive”. In the case of `CCOc1cccc(-c2nnc(SCC(=O)NC3CC3)n2C)c1`, the Potency is reported as “inactive”. For `Cc1ccc(SCC(=O)c2sc(-c3ccccc3)nc2C)cc1`, the Potency was 3.55 µM (active). For `CC(C)CNC(=O)C1CCCN(S(=O)(=O)c2ccc(-n3cnnn3)cc2)C1` (stereo not drawn), the Potency was “inactive”. With `CCOC(=O)c1c(/N=C/C2C(=O)CC(C)(C)CC2=O)sc(C)c1C` the Potency was 3.16 µM (active). In the case of `Cc1ccc(S(=O)Cc2ccc(C(=O)N3CCN(C4CCCCC4)CC3)o2)cc1` (stereo not drawn), the Potency is reported as “inactive”. For `COc1cccc(NC(=S)NC(=O)c2c(Cl)c(C)nn2C)c1`, the Potency was “inactive”. For `CCOC(=O)C1C(=O)OC2(CCCC2)C1C(=O)OCC` (stereo not drawn), the Potency was “inactive”. With `Cc1nc(-c2ccccc2)sc1C(=O)/C=C/N(C)C` the Potency was “inactive”. In the case of `Cc1cc(C)nc(N/N=C/c2c(CO)cnc(C)c2O)n1`, the Potency is reported as “inactive”. In the case of `Cc1cc2ccccn2c1C(=O)c1cccc(S(=O)(=O)N2CCOCC2)c1`, the Potency is reported as “inactive”. With `Cc1sc(NC(=O)C2=COCCO2)c(C#N)c1C` the Potency was “inactive”. For `O=C(Nc1ccc(C(=O)O)cc1)/C(=C/c1ccc([N+](=O)[O-])cc1)NC(=O)c1ccccc1`, the Potency was “inactive”. In the case of `O=C(c1ccco1)N1CCN(CC(=O)N(C2CCCCC2)C2CCS(=O)(=O)C2)CC1` (stereo not drawn), the Potency is reported as “inactive”. For `CC(C)C(C)NC(=O)COc1nc2ccccc2nc1N(C)C1CCCCC1` (stereo not drawn), the Potency was “inactive”. With `CCOC(=O)N1CCN(C(c2cccnc2)c2ccc3cccnc3c2O)CC1` (stereo not drawn) the Potency was 11.2 µM (active). In the case of `CC(=O)c1cn(CCCCCCCCCCn2cc(C(C)=O)c(=O)[nH]c2=O)c(=O)[nH]c1=O`, the Potency is reported as “inactive”. With `Cc1cc(NC(=O)CS(=O)(=O)c2cn(C)c3ccccc23)no1` the Potency was “inactive”. For `CCCCOc1ccc(NC(=O)[C@@H]2CCCN2C(=O)C2CCN(S(=O)(=O)c3ccc(C)cc3)CC2)cc1`, the Potency was “inactive”. In the case of `Cc1ccccc1OCc1nnc(SCC(=O)N2c3ccccc3Sc3ccc(Cl)cc32)o1`, the Potency is reported as “inactive”. For `Cc1cc(C)c[n+](-c2nc3ccccc3nc2[N-]S(=O)(=O)c2cccs2)c1`, the Potency was 11.2 µM (active). In the case of `S=C(NCC1COc2ccccc2O1)Nc1ccc(Br)cc1` (stereo not drawn), the Potency is reported as “inactive”. For `CCc1cccc(NC(=O)COC(=O)c2cc(=O)c3ccccc3o2)c1`, the Potency was “inactive”. With `CC(=O)N1N=C(c2ccncc2)OC1(Cc1ccccc1)Cc1ccccc1` the Potency was “inactive”. With `C/C(=N\NC(=O)c1cccc([N+](=O)[O-])c1)c1cccnc1` the Potency was “inactive”. In the case of `CN(c1ccc2nc3ccccc3c(=O)n2n1)C1CCCCC1`, the Potency is reported as “inactive”.
